The full ranking holds about 33,000 sequences; the median of “E-score (-0.5 to 0.5)” is about -0.043, and the highest 2% start at about 0.37. Shown is part of a subset that was picked to be rich in the highest values.
These sequences were tested against T1, Upc2 (UniProt Q12151) (assay: PBM E-score (8-mer binding enrichment) (E-score (-0.5 to 0.5)); higher = stronger / more preferred TF binding). Conditions: protein concentration: 200 nM; construct: GST-full length.
T1 sequence: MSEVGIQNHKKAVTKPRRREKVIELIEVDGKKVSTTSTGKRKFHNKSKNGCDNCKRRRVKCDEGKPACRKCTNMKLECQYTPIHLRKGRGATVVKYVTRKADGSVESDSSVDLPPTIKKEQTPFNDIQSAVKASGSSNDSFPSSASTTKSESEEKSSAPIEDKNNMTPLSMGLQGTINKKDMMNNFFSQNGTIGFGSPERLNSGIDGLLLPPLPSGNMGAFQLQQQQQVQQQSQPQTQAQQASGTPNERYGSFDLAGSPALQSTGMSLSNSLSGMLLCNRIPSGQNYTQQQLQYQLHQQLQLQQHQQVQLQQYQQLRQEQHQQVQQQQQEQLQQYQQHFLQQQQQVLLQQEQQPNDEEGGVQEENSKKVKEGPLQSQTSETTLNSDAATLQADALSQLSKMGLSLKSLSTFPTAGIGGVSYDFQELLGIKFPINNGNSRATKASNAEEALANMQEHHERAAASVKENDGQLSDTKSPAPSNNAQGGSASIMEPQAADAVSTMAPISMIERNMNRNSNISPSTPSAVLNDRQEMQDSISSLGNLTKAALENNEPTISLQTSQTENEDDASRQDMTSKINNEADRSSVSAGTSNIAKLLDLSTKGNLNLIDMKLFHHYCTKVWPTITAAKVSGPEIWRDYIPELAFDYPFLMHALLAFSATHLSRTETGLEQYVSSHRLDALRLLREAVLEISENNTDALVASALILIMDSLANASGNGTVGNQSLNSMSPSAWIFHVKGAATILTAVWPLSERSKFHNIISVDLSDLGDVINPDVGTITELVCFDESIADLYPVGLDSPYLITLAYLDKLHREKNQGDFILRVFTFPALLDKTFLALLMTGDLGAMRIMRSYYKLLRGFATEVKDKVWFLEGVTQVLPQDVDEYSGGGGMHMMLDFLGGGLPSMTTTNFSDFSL
Procedure, shortened: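 For each ungapped eight-base word taken together with its reverse complement, the Universal PBM Analysis Suite assigned an E-score. Binding data came from GST-tagged yeast transcription factors, applied at about 100-200 nM, on universal all-10-mer Agilent arrays made double-stranded by primer extension. Fluorescent anti-GST marked bound protein, and scans were normalised with masliner.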

Sequence	PBM E-score
TACGAGGA	0.464
TAAACGGA	0.454
GCAGTATA	0.219
CGTATGTC	0.353
AAAGCAGT	-0.125
AATGAGTC	-0.0524
GGACGAAC	0.0508
ATGCTTAC	-0.0957
GATACGCC	0.189
ATATACGA	0.492
CAGTAGTC	0.0468
ATGTAAAC	0.27
GCGAGGTA	0.244
GGATCGCC	-0.0204
AGTACGAA	0.384
AATCGTTG	0.142
AGTCTATA	0.0445
TAAGGCCA	-0.013
AGCAGAAG	-0.255
CCGTTTTA	0.118
CGACCGTC	-0.0557
AACGACTC	0.401
GTACGGCA	0.364
GCTGGATA	-0.131
AGTCGTCC	-0.111

Sequence	PBM E-score
CATATCAG	-0.165
CGGTCACA	0.0569
ACCGCCAG	-0.0637
AGATACGG	0.307
AGTTACGC	0.0981
AGGGAACG	0.39
AACGTAAC	0.245
ACCCTGGC	-0.206
CATATTCA	-0.0449
GCGTATAA	0.444
AAATGGCG	-0.0033
ACCGTATC	0.345
ATGTACCG	-0.03
CCGGGGAA	-0.23
CTGCTCTA	-0.0369
CTTAACGA	0.464
ACGAGGAC	0.384
AACGCTAG	-0.089
CGACCGTA	0.373
CCTTCGCA	0.0293
ACGACTCA	0.29
AGAAGCGG	-0.222
AAACGATC	0.447
AGGGTAGG	-0.331
GGTTGACA	-0.0866

Sequence	PBM E-score
ATACGATG	0.473
CTCTTCGC	-0.12
TCAAACAA	-0.0805
AGTAAACC	-0.0507
CTTTCGTC	-0.043
CACGTATC	0.132
ACCTAAGA	0.0242
TCAGCGGA	-0.0114
CTCTTGCC	-0.16
CAGGACGG	-0.164
TTCGTAAA	0.459
GCCCTTTA	-0.0758
AACGGTTC	0.166
ATAAAAAG	0.0686
TATCGTGA	0.0236
GCGTACCC	0.244
CCGTATCC	0.331
CGTTAAAC	0.411
GGTTGTAC	0.154
GTACGAGA	0.472
CCGTAGCA	0.0702
CATACCGC	0.00223
ACCGAAAG	0.108
ACTAGATG	-0.122
TCAGGCAA	-0.146

Sequence	PBM E-score
ATCGTTCA	0.443
GCCATCTA	-0.299
TATCGTCA	0.0773
CAACGCTG	-0.0985
CCTCGTAA	0.444
CGGTAAAC	0.206
CTCTCGTA	0.453
AGTCGTTC	0.41
CAACGAGG	0.278
ATAGGCGG	-0.0532
GGTACGCA	0.252
ATGGACCA	0.0213
GGTATAGA	0.111
GGAAGAAA	-0.136
CAGTTGTC	-0.147
GCCACAGA	-0.149
ACGAACCG	0.378
AACTGTGT	-0.137
GTGCGTTA	0.0729
CCTCCTCC	-0.105
AGAAACGA	0.4
GACGAAGA	-0.0247
AATACGAC	0.435
AGCGAGCG	0.281
CACACACC	0.0034

Sequence	PBM E-score
ACGAGCTC	0.404
GGCGCAAC	0.00488
ACTTAACG	0.339
CACGATCA	-0.0545
AGTAAACG	0.442
ACACGAGG	0.248
AGTCTTTA	-0.0445
ATTATGAG	-0.102
CCTTACTA	0.029
AAGGTCAG	-0.239
CAAGCCTA	-0.0953
ACGGTACT	0.0352
AGCTTTTA	0.163
AGTAAACA	0.0452
AGCTCGAT	-0.0109
ACGACCGC	0.359
CTTCGTTC	0.457
GGCTAACC	-0.0479
ATGGGCCC	-0.0858
TAACGAAA	0.334
CGACGACA	0.173
ATTTATAC	0.41
GTCCACAA	-0.215
CTCACGAA	0.0214
ATGTCATG	-0.0317

Sequence	PBM E-score
GCTTACAA	-0.0171
AGCGTTAC	0.0438
ATTGTACA	-0.0603
AAAACTCA	-0.0631
CACTCGAA	0.0152
AGCGTACG	0.354
CATGAGGC	-0.218
ACGCCATC	-0.0963
ACTCGTTC	0.46
CCGGGCAC	-0.214
ATCGTAAG	0.354
ACCGTCGC	0.233
CCCTCTCC	-0.339
ACTCTTAG	-0.149
CACGAAAA	0.134
ACAAGGTA	0.104
AGATAAAG	-0.0496
CGCTATTC	0.102
GGGTCAAC	-0.231
AATCGATT	0.128
TCTCACCA	-0.14
CCTCTGTA	0.0279
AATGTCGC	0.0832
ACCGAAGT	0.147
AAACTTTA	-0.0184

Sequence	PBM E-score
CGCTATAC	0.392
CGCGTACG	0.4
CGGATTTA	0.0862
ACATGCGA	0.128
ATTGTATC	-0.2
ACTTCAGC	-0.178
ATCGAGAG	0.0513
GACGAACA	0.0681
CCGTAAAA	0.374
CGTACAGA	0.41
CATCGTTA	0.324
ACGTTTAG	0.397
CCGAGCGA	0.193
CCACGACA	-0.131
AGAGCATA	-0.0221
ATATCTAG	-0.0547
GAACGAGC	0.465
CGAGATGA	0.233
CTAACCGC	0.0621
CCGTCGAA	0.0446
ACGTTTAC	0.369
ACGTAAAA	0.268
